Rows were chosen to be rich in hits. Some 10% of all compounds tested hit in one or more screens of this group.
NPR1 antag: blocks ANP-stimulated signaling of human Npr1 receptor | P16066 | HEK293 hNpr1 GloSensor cGMP, ANP-stimulated luminescence | Potency, µM (highest dose often 46.3 µM), inactives show at the highest dose activity change, negative = inhibition, usual class: inhibitors | hit rate 1.6% among 76,000 | AID 1347048; calls by dose curve; also: nearly all actives have a fitted effect of over 60% in size
Target sequence (P16066 whole entry, looked up): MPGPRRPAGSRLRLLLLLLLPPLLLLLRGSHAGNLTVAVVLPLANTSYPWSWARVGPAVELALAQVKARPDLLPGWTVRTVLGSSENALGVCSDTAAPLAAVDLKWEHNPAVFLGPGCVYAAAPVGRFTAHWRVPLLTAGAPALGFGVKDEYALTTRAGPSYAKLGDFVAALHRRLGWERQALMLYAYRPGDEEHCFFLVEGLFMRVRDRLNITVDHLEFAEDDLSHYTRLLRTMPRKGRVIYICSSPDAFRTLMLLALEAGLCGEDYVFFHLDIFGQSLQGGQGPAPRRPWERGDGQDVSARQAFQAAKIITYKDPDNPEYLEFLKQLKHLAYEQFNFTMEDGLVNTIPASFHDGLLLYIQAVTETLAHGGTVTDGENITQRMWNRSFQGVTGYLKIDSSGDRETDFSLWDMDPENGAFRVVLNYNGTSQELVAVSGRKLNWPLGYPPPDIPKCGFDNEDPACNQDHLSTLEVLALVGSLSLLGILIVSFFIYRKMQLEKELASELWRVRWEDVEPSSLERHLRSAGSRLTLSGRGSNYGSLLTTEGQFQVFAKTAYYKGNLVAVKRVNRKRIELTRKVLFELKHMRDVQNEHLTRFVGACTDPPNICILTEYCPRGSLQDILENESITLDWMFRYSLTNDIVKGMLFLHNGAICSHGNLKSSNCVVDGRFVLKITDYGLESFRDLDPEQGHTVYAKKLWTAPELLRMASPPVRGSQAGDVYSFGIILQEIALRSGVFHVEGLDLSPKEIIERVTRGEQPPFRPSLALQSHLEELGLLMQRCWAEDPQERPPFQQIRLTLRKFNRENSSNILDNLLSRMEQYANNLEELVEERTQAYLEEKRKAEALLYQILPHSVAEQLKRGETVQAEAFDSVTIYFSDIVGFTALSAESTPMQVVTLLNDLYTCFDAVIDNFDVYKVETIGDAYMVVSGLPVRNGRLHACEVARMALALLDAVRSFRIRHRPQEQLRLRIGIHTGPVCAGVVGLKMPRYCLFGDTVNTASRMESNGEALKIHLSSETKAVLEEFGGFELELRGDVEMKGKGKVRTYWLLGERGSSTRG
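Compound pre-incubated 30 min at room temperature on GloSensor-loaded HEK293 cells stably carrying hNpr1 and the pGS-40F cGMP biosensor. Stimulation uses hNppA at 0.1 nM final; luminescence is taken at baseline and 20 min post-agonist.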
GPT2 inh: GPT2 alanine aminotransferase inhibition | Recombinant GPT2, coupled pyruvate oxidase/HRP Amplex Red fluorescence | Potency, µM (doses to about 57.7 µM), for inactives: at the top dose activity change, negative = inhibition, actives largely listed as inhibitors | hit rate 0.25% among 100,000 | AID 1671188; also: nearly all actives have a fitted effect of over 60% in size
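GPT2 10ng/uL, a-KG 250uM, L-Ala 2mM, HEPES pH7.5 + 0.0001% Tween; 30 min RT. Then Amplex mix (PO/HRP/ThPP), 30 min RT dark, fluorescence. AOA 50uM used as positive control.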
HEK293 tox: cytotoxic compounds in HEK 293 cells; HEK 293 viability, ATP luminescence (CellTiter-Glo), 48-72 h; Potency, µM (doses to about 115 µM), for the others: at the top dose activity change, negative = cytotoxicity, actives largely listed as inhibitors; AID 1345083; hit rate 6.6% among 94,000; also: nearly all actives have a fitted effect of over 60% in size
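qHTS cytotoxicity; HEK 293, 250 cells/well; compound pinned; 48 or 72 hr, 37 degree Celsius, 5% CO2, 95% humidity; CellTiter-Glo, 10 min RT; luminescence (ATP).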
Luciferase inh: inhibitors of firefly (Photinus pyralis) luciferase | P08659 | purified P. pyralis luciferase, luminescence, biochemical | Potency, µM (highest dose often 115 µM), most hits filed as inhibitors | hit rate 2.5% among 76,000; also: nearly all actives have a fitted effect of over 65% in size
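Purified 10nM P. pyralis luciferase with 10uM D-luciferin and 10uM ATP in 50mM Tris acetate pH 7.5, 10mM Mg acetate, 0.01% Tween-20, 0.05% BSA. qHTS titration; luminescence read by CCD imager.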
NIH3T3 tox: kills NIH 3T3 cells. NIH 3T3 viability, CellTiter-Glo ATP luminescence, 48-72 h. Potency, µM (top dose mostly 96.7 µM), for the others: top-dose activity change, negative = cytotoxicity, actives largely listed as inhibitors. hit rate 4.3% among 94,000. AID 1345082; also: nearly all actives have a fitted effect of over 55% in size
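ATP-dependent luminescence (CellTiter-Glo) served as the viability signal for NIH 3T3 cells treated with compound for 48 or 72 hr at 37 °C.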
Active calls of the source: *; i = inactive; u = inconclusive; x = no result given; ! = not active in a repeat; [ ] = another dose, or the depositor's remark. Unless noted, calls follow the shape of the dose curve; as a rule, active = well fitted curve in the direction sought with a large enough effect; inconclusive = small, poorly fitted or top-dose-only effect, or another doubt; inactive = no such curve, though single readings can be large; an effect the other way counts as inactive or inconclusive. % is scaled to controls: 0 for no effect and ±100 for the full control effect; potency is read from the fitted curve at half-maximal effect.

SMILES	NPR1 antag	GPT2 inh	HEK293 tox	Luciferase inh	NIH3T3 tox
CC(C)c1ccc(CC(=O)N2CCCc3ncc(C(=O)NCCOc4ccccc4)cc32)cc1	u	-18%	40µM*	u	u
Cc1cccc(N2CCN(C(=O)c3ccc4c(c3)N(C)C3CCCCN3C4=O)CC2)c1 (stereo not given)	0%	i	32µM*	i	u
O=C(NCc1ccc(F)cc1)c1ccc2nnc(Cc3ccc(Cl)cc3)n2c1	x	i	40µM*	x	u
Cc1cnc(C2CC2)n1CC1CCN(C(=O)C2CC2)CC1	-2%	0%	i	i	i
NCC(C1CCCCC1)N1CCOCC1 (stereo not given)	x	-5%[88.5 µM]	-15%[230 µM]	x	-6%[174 µM]
COc1cccc(S(=O)(=O)N2CCc3nnc(C4CC4)n3CC2)c1	x	i	-14%	x	u
Cc1nn(-c2ccccc2)c(Oc2ccccc2F)c1CCC(=O)NCc1ccco1	u	i	45µM*	i	u
COC[C@@H]1CN(C(=O)c2cc(F)ccc2F)C[C@H]1c1ccncc1	3%	-1%	-18%	i	-22%
CN(C)C(=O)Cc1c[nH]c2ncc(-c3cccnc3)cc12	-1%[70.6 µM]	-8%[88.5 µM]	-29%[230 µM]	i	25µM*
COc1cc(NC(=O)c2ccc3c(c2)N(C)C2CCCCCN2C3=O)cc(OC)c1OC (stereo not given)	-20%	i	40µM*	i	35µM*
O=C(Nc1ccc(Cl)nc1)c1ccn2nccc2c1	-20%[70.6 µM]	i	-2%[172 µM]	i	-7%[138 µM]
COC(=O)CNC(=O)c1cc(-c2cc(Cl)cc(Cl)c2)c2cccn2n1	x	i	u	x	u
Cc1ncccc1C(=O)N1CCC(Oc2cnc3c(ccn3-c3cncnc3)c2)CC1	1%[70.6 µM]	4%[88.5 µM]	-13%[172 µM]	i	71µM*
CCOCCNC(=O)C1CCCN(c2nccc(Nc3ccccc3F)n2)C1 (stereo not given)	x	2%	u	x	u
Nc1ncccc1CN1CCC2(CC1)CC(c1ccccc1)C(=O)N(C1CC1)C2 (stereo not given)	0%	-1%	-24%	i	-17%
Cc1ccccc1C(=O)N1CCC(N2C(=O)c3c(c(C)nn3-c3ccccc3)C2C2CC2)C1 (stereo not given)	x	x	28µM*	x	u
CCCNc1cc(N2CCC(CCC(=O)NCc3ccccc3)CC2)ncn1	-4%	-16%	-29%	u	-16%
Cc1nc(-c2ccc(F)cc2)n(Cc2ccc(F)c(F)c2)c(=O)c1CCO	-23%	i	u	i	u
CCCCc1cc(C[C@H]2CNCC[C@H]2CC(=O)NCc2ccccc2)no1	u	0%[88.5 µM]	71µM*	i	u
O=C1NCCCc2[nH]c(-c3csc(-c4ccccc4)n3)nc21	-4%	-12%	u	25µM*	u
Cc1noc2c(NC3CCN(C)CC3)cc(-c3ccccn3)nc12	-1%[70.6 µM]	i	112µM*	i	u
COC(=O)c1ccccc1S(=O)(=O)N1CCC(c2cc(-c3cccc(C)c3)n[nH]2)CC1	1%	i	45µM*	i	40µM*
O=C(NC1CCOCC1)c1cc(-c2ccccc2F)cc2c1OCCN2Cc1cccnc1	2%	-4%	u	i	-26%
CCC(=O)N1CCc2c(C(=O)NCC(C)C)cccc21	0%	1%	4%	i	-11%
CC(C)Oc1ccc(C(=O)N2CC(c3nnc(-c4ccncc4)o3)C3(CCOCC3)C2)cc1 (stereo not given)	-1%	4%	-2%	i	-13%
SMILES	NPR1 antag	GPT2 inh	HEK293 tox	Luciferase inh	NIH3T3 tox
NCc1ccc(-c2cc(F)cc(F)c2)cc1	x	0%[88.5 µM]	u	x	50µM*
COC1CN(c2cccc(F)c2)C12CCN(C(=O)c1ccncc1)CC2 (stereo not given)	0%	i	-22%	i	-9%
Cc1nn(C)c(C)c1S(=O)(=O)N1CCOc2ccc(CN3CCOCC3)cc2C1	x	i	-19%	x	-36%
COc1ccccc1C(=O)NC1CCN(Cc2cccc(-c3cccs3)c2)CC1	x	-2%	22µM*!	x	32µM*!
COc1ccc(-c2cc(C[C@H]3CNCC[C@H]3CC(=O)NCc3cccs3)no2)cc1	-15%[70.6 µM]	u	56µM*	i	89µM*
O=C1NC2(CCCN(Cc3cncs3)C2)COc2ccccc21 (stereo not given)	-6%	-8%	28µM*	i	22µM*
O=C(c1cccc(O)c1)N1CCc2c(n(Cc3cccnc3)n(-c3ccccc3)c2=O)C1	2%[70.6 µM]	3%[88.5 µM]	i	i	u
COc1ccccc1/C=C/CN1CCCC(CCC(=O)Nc2ccccc2F)C1 (stereo not given)	-1%	-1%	45µM*	i	u
O=C(NCCCc1ccccc1)c1cn2cc(-c3ccc(F)cc3)sc2n1	x	-16%	u	x	20µM*
CCN1CCN(C(=O)C2N(c3ccc(OC)cc3)C(=O)C23CCCCC3)CC1 (stereo not given)	3%	-17%	-6%	i	-9%
COc1ccc(OC)c(-c2cnc3[nH]cc(CC(=O)NCc4cccnc4)c3c2)c1	u	4%[88.5 µM]	u	i	u
CN(c1ccccc1)c1ccc2nnc(-c3ccccn3)n2n1	2%[70.6 µM]	-5%[88.5 µM]	u	u	u
O=C1Nc2ccc(-c3cccc(C(F)(F)F)c3)cc2C(=O)N2CCN(C(=O)c3cccs3)C[C@H]12	-22%	2%	22µM*	i	45µM*
Cc1nc(-c2ccc(OC3CCN(C(=O)c4nn(C)c5ccccc45)C3)cc2)no1 (stereo not given)	-21%	i	45µM*	i	u
Cn1cc(CNC(=O)C2CCN(c3nc(-c4ccccc4)nc4c3CCC4)CC2)cn1	6%	-7%	i	i	i
CCN1c2cc(C(=O)Nc3ccc(F)cc3)ccc2C(=O)N2CCCCCC21 (stereo not given)	2%	-6%	u	i	u
COCCN1CCOC2(CCN([S+](=O)([O-])c3cccc(C)c3)CC2)C1=O	-1%[70.6 µM]	-6%[88.5 µM]	1%[172 µM]	i	89µM*
COc1ccc(-n2nc(C3CCCN(C(=O)c4ccccc4)C3)[nH]c2=O)cc1 (stereo not given)	15%	i	i	i	-3%
COCc1ccc2c(c1)c(OC(C)(C)C(=O)Nc1ccccn1)nn2Cc1ccccc1	-4%[70.6 µM]	-11%[88.5 µM]	63µM*	i	u

High-throughput results deposited in PubChem BioAssay by National Center for Advancing Translational Sciences (NCATS).
